# Reference: PubChem BioAssay (NCATS)
# Records with an inconclusive call do not appear. A call without a number means that no potency is given here. Calls of active or inactive are those of the source. Calls come from the whole dose curve; as a rule, active = well fitted inhibition curve with a large enough effect; inconclusive = small, poorly fitted or top-dose-only effect; inactive = no such curve, though single readings can be large or run the other way.
# Test: qHTS to identify inhibitors of the type 1 interferon - major histocompatibility complex class I in skeletal muscle: primary screen against the NCATS Mechanism Interrogation Plate v5.0 (MIPE) Libary (AID 1347411); note: nearly all actives have a fitted effect of over 65% in size
# Details: iHSKM cells + IFN-b, HiBiT-tagged MHC-I luminescence, 24 h; series mostly up to 45.8 µM
# Method in brief: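 Immortalized human myoblasts (C25cl48) with HiBit knocked into endogenous HLA-B*08:01 were stimulated with 4 ng/ml IFN-beta and given compounds in 11-point 1:3 titration from 46 uM. After 24 h at 37 C, lytic HiBiT luminescence was read.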
# Potency is the fitted concentration of half-maximal effect.
row,SMILES,Potency
1,CS(=O)(=O)N1CCC(NC(=O)c2[nH]ncc2NC(=O)c2c(Cl)cccc2Cl)CC1,1.47 µM (active)
2,CCO[C@@H]1OC(=O)C[C@@H]1NC(=O)[C@@H]1CCCN1C(=O)[C@@H](NC(=O)c1ccc(N)c(Cl)c1)C(C)(C)C,inactive
3,CC(O)c1cc(C(=O)N[C@@H](C)Cn2ccc(-c3ccc(C#N)c(Cl)c3)n2)n[nH]1 (stereo partly drawn),inactive
4,CC[C@H](NC(=O)[C@H](CS(=O)(=O)CC1CC1)N[C@@H](c1ccc(F)cc1)C(F)(F)F)C(=O)C(=O)NC1CC1,inactive
5,CC(C)(C)C(=O)CN1C(=O)[C@H](NC(=O)Nc2cccc(C(=O)O)c2)CN(C2CCCCC2)c2ccccc21,inactive
6,CS(=O)(=O)c1ccc(-c2nnc(/C=C/c3nnc(-c4ccc(C#N)cc4)o3)n2-c2ccccc2Cl)nc1,inactive
7,Cc1c(F)cc(C(=O)NC2CC2)cc1-c1c(F)cn2c(C(C)(C)C)nnc2c1F,inactive
8,COc1ccc(C(=O)C2CCN(CC(=O)N(Cc3nc4c(c(=O)[nH]3)COCC4)CC3CC3)CC2)cc1,inactive
9,Cc1ccc(NC(=O)Nc2cc(C(F)(F)F)ccc2F)cc1Nc1ccc2c(c1)NC(=O)/C2=C\c1ccc[nH]1,23.4 µM (active)
10,O=C(NOCC(O)CO)c1ccc(F)c(F)c1Nc1ccc(I)cc1F (stereo not drawn),inactive
11,Cc1cc(O)c(-c2ccc([C@@H](C)CN(C)C)cc2)c2c1[nH]c(=O)c1sccc12,0.104 µM (active)
12,Cc1ccc([N+](=O)[O-])cc1S(=O)(=O)N(C)/N=C/c1cnc2ccc(Br)cn12,0.104 µM (active)
13,Cc1cccc(Oc2cnc(=O)[nH]c2)c1,inactive
14,COc1ccc(Cl)c(Nc2nc3ccccc3nc2NS(=O)(=O)c2cccc(NC(=O)C(C)(C)N)c2)c1,inactive
15,CC(C)[C@@H](CS(=O)(=O)C(C)C)N1C(=O)[C@@](C)(CC(=O)O)C[C@H](c2cccc(Cl)c2)[C@H]1c1ccc(Cl)cc1,inactive
16,COc1cc2ncnc(Nc3cccc(Cl)c3F)c2cc1OC(=O)N1CCN(C)C[C@H]1C,inactive
17,CCN1CCN(Cc2ccc(Nc3ncc(F)c(-c4cc(F)c5nc(C)n(C(C)C)c5c4)n3)nc2)CC1,10.4 µM (active)

row,SMILES,Potency
1,Cc1cc(Nc2cc(N3CCN(C)CC3)nc(/C=C/c3ccccc3)n2)n[nH]1,5.23 µM (active)
2,CCOCc1nc2c(N)nc3ccccc3c2n1CC(C)(C)O,inactive
3,C[C@H](Nc1ncnc2nc[nH]c12)c1cc2ccc(F)cc2nc1-c1ccccn1,inactive
4,CCCN1CCN(c2ccc(C(=O)NC3(C(=O)NCC#N)CCCCC3)cc2)CC1,inactive
5,CCN1CCN(Cc2ccc(NC(=O)c3ccc(C)c(/C=C/c4cnc5[nH]ccc5c4OC)c3)cc2C(F)(F)F)CC1,6.58 µM (active)
6,O=C(O)c1ccc(CN2CCC(CN[C@@H]3C[C@H]3c3ccccc3)CC2)cc1,inactive
7,CCN1CCN(Cc2ccc(NC(=O)Nc3ccc(Oc4cc(NC)ncn4)cc3)cc2C(F)(F)F)CC1,7.39 µM (active)
8,CN(C)C/C=C/C(=O)Nc1cccc(C(=O)Nc2cccc(Nc3ncc(Cl)c(-c4c[nH]c5ccccc45)n3)c2)c1,0.658 µM (active)
9,C[C@H]1[C@H](O)O[C@@H]2O[C@@]3(C)CC[C@H]4[C@H](C)CC[C@@H]1[C@@]24OO3,inactive
10,CC#CC(=O)N1CCC[C@H]1c1nc(-c2ccc(C(=O)Nc3ccccn3)cc2)c2c(N)nccn12,inactive
11,COc1cc(C(=O)NC2CCN(C)CC2)c(F)cc1Nc1ncc2c(n1)N(C1CCCC1)CC(F)(F)C(=O)N2C,14.7 µM (active)
12,CC1=C(CO)C(=O)O[C@@H]([C@@H](C)[C@H]2CC[C@H]3[C@@H]4C[C@H]5O[C@]56[C@@H](O)C=CC(=O)[C@]6(C)[C@H]4CC[C@]23C)C1,0.466 µM (active)
13,Cc1nc([C@](C)(O)CO)sc1-c1cnc(N)c(O[C@H](C)c2cc(F)ccc2-n2nccn2)c1,inactive
14,CNCc1ccc(-c2cc(-c3nc(-c4ccc(S(=O)(=O)C(C)C)cc4)cnc3N)on2)cc1,inactive
15,Cc1ccc(NC(=O)c2ccc(CN3CC[C@H](N(C)C)C3)c(C(F)(F)F)c2)cc1Nc1nccc(-c2cncnc2)n1,16.1 µM (active)
16,CC(C)c1c2cc(-c3ccnc(NC4CCC(NC5CCOCC5)CC4)n3)ccc2nn1C (stereo not drawn),0.104 µM (active)
